From the supplement of paper PMC12819154, “High-throughput peptide-centric local stability assay extends protein–ligand identification to membrane proteins, tissues and bacteria” (Nature Structural & Molecular Biology, 2025)

compound: CN[C@@H]1C[C@H]2O[C@@](C)([C@@H]1OC)n1c3ccccc3c3c4c(c5c6ccccc6n2c5c31)C(=O)NC4 [staurosporine]; assay: log2 fold change of tryptic peptide abundance, ligand vs vehicle (limited proteolysis) (log2 ratio); higher = more trypsin-susceptible (destabilized); conditions: ligand concentration: 20 uM; sample: mouse liver crude lysate; replicate design: treated separately

Sequence of UniProt Q03963 (Q03963 whole entry): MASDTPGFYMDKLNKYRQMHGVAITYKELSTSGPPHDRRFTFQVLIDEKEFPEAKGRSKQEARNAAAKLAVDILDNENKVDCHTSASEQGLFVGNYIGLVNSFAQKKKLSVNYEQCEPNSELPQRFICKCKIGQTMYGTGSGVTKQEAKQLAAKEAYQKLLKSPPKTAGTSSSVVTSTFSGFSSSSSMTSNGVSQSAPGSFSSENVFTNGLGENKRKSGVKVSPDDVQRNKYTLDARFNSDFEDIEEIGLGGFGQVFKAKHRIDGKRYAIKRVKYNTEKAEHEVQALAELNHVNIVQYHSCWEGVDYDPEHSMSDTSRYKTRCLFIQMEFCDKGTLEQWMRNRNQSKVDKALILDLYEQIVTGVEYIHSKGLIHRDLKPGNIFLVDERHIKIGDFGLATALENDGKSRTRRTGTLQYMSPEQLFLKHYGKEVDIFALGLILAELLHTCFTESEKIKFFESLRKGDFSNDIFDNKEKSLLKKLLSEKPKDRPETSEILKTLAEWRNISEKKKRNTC
Sequence of UniProt Q62073 (Q62073 whole entry): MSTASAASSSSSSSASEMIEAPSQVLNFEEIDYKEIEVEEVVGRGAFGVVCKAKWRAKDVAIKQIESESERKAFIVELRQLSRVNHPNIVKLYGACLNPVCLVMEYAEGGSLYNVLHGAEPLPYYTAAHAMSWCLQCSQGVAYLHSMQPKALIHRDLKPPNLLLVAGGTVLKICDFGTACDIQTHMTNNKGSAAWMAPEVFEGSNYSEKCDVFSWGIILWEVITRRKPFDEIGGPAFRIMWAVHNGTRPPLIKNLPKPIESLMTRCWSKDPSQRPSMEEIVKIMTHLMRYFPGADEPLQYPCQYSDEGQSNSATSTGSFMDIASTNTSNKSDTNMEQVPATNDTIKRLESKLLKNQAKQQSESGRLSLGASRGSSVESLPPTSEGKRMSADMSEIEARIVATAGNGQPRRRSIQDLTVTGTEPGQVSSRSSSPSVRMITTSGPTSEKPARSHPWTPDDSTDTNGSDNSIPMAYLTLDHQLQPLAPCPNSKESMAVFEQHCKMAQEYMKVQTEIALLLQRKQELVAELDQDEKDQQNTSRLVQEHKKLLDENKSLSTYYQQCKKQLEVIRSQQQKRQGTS
Sequence of UniProt P26149 (P26149 whole entry): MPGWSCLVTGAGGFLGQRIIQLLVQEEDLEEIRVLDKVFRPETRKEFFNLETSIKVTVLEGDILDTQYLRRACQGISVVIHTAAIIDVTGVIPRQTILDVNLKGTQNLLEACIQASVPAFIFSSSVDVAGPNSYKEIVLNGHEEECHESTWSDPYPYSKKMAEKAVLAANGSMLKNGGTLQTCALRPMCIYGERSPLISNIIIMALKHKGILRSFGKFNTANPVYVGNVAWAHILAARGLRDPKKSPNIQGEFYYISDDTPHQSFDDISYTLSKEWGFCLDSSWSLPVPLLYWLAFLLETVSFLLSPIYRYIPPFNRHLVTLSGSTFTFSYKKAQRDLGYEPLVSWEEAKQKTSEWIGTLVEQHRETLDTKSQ
Sequence of UniProt Q91XD8 (Q91XD8 whole entry): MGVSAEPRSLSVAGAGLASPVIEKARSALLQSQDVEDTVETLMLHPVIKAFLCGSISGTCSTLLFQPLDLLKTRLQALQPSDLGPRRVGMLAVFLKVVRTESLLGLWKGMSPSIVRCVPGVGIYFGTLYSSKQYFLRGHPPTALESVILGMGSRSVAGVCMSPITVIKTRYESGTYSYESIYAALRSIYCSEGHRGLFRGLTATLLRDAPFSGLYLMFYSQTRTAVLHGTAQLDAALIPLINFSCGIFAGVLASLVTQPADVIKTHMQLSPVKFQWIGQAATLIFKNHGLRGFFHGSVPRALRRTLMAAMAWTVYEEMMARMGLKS
Sequence of UniProt O88455 (O88455 whole entry): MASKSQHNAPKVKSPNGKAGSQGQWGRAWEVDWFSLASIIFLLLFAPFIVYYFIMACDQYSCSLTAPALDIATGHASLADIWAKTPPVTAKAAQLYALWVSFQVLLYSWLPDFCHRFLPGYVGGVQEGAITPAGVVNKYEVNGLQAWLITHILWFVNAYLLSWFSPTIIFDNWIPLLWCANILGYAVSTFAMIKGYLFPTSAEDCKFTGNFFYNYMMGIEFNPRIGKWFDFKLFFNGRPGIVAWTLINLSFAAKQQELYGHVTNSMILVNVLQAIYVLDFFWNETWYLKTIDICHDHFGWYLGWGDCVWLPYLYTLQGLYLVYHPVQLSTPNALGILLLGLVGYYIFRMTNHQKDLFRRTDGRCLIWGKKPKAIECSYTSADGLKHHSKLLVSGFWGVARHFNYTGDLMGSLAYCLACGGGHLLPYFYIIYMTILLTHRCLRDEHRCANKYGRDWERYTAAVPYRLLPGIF
Sequence of UniProt Q8C0K5 (Q8C0K5 whole entry): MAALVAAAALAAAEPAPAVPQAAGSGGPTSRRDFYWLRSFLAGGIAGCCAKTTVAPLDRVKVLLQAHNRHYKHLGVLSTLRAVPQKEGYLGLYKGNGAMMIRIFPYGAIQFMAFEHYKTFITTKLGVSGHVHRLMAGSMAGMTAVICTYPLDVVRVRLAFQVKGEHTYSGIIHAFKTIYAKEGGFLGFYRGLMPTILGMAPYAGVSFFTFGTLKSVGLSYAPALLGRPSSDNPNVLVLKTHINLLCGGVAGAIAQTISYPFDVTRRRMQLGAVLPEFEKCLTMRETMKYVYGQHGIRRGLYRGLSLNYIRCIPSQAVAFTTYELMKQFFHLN
Sequence of UniProt Q5SW19 (Q5SW19 whole entry): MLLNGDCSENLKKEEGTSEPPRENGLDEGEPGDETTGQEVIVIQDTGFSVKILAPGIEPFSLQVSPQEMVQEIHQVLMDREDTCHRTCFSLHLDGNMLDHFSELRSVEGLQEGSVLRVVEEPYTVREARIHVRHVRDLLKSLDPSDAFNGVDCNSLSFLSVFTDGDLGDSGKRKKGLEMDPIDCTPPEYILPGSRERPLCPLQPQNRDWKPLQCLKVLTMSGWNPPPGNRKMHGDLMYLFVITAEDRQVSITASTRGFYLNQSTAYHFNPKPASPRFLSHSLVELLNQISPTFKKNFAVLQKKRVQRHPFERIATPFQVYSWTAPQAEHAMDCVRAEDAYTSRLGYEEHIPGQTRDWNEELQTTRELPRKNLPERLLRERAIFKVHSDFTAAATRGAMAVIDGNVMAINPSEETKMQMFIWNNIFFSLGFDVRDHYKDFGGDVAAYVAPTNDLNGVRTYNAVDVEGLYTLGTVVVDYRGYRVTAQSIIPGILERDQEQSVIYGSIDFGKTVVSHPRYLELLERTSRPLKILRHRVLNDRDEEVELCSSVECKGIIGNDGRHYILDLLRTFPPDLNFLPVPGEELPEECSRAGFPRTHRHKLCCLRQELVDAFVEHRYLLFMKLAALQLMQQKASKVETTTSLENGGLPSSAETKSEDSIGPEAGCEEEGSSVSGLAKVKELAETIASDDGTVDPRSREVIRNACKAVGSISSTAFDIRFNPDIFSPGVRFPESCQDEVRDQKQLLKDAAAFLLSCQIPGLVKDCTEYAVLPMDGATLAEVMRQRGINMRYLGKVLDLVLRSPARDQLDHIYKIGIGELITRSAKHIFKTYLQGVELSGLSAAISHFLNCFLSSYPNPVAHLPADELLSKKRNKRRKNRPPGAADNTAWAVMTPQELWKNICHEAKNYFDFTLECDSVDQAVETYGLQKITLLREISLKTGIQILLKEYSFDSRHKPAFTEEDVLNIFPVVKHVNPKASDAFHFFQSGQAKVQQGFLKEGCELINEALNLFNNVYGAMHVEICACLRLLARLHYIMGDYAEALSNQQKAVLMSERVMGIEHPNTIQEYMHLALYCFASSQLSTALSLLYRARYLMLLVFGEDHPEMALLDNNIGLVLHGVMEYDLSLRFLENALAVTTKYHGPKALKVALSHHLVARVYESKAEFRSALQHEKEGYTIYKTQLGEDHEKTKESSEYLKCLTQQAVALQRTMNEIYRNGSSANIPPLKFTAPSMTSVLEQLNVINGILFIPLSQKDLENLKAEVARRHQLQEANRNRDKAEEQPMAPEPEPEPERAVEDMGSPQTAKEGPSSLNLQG
Sequence of UniProt Q61161 (Q61161 whole entry): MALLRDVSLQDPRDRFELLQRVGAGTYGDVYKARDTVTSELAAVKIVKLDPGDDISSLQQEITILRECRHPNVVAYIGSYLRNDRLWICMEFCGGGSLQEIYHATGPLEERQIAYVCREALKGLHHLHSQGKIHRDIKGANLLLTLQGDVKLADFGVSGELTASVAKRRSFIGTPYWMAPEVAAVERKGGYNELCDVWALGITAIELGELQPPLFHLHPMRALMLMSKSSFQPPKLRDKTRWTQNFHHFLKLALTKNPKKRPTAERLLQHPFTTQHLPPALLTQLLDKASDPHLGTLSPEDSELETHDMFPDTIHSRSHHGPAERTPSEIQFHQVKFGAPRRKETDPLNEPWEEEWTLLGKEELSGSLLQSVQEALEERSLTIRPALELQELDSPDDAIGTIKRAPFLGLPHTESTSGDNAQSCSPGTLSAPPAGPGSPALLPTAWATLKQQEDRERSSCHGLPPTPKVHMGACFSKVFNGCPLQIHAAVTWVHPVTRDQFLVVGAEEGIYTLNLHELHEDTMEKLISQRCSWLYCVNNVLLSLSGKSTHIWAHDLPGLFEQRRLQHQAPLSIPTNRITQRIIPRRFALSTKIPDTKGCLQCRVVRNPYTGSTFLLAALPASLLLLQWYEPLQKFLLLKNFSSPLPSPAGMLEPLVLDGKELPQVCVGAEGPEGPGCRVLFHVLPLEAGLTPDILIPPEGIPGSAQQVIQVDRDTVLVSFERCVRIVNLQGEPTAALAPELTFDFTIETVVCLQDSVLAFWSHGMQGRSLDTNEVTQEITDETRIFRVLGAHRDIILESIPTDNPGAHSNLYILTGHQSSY
Sequence of UniProt P63158 (P63158 whole entry): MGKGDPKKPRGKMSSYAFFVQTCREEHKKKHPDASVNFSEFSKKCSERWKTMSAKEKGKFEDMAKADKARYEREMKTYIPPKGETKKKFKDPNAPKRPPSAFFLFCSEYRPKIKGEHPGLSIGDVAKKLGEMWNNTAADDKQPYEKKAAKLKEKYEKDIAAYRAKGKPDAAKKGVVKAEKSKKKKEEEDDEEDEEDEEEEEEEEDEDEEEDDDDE

| Target | log2 fold change |
| --- | --- |
| UniProt Q8BPM2 (peptide sequence: LLTHTFVGQPGLSR, peptide start residue: 271) | -1.27 |
| UniProt Q9QZL0 (peptide sequence: DLKPSNILLDPELHAK, peptide start residue: 143) | -1.1 |
| UniProt Q8C0K5 (peptide sequence: GEHTYSGIIHAFK, peptide start residue: 164) | 0.837 |
| UniProt P08226 (peptide sequence: LQAEIFQAR, peptide start residue: 262) | 0.428 |
| UniProt O35099 (peptide sequence: YLHDNQIVHR, peptide start residue: 800) | -3.12 |
| UniProt P36552 (peptide sequence: NPYAPTMHFNYR, peptide start residue: 240) | -0.601 |
| UniProt O89079 (peptide sequence: KYGVVLDEIKPSSAPELQAVR, peptide start residue: 65) | -0.856 |
| UniProt Q7TT50 (peptide sequence: FQFPSHVTDVSEEAK, peptide start residue: 300) | -1.06 |
| UniProt Q61036 (peptide sequence: ELLQHPFLK, peptide start residue: 493) | -2.37 |
| UniProt Q91XD8 (peptide sequence: LQALQPSDLGPR, peptide start residue: 75) | -0.916 |
| UniProt Q80XL6 (peptide sequence: NLPDSDSEECLVHGDFK, peptide start residue: 206) | -0.421 |
| UniProt Q61831 (peptide sequence: DLKPSNIVVK, peptide start residue: 151) | -1.06 |
| UniProt P20444 (peptide sequence: LGCGPEGER, peptide start residue: 581) | -2.63 |
| UniProt Q9CYH2 (peptide sequence: LGVWYNSFR, peptide start residue: 145) | -2.12 |
| UniProt O88455 (peptide sequence: LLVSGFWGVAR, peptide start residue: 390) | 0.757 |
| UniProt Q8VCR2 (peptide sequence: ALLPSMLR, peptide start residue: 154) | -0.279 |

| Target | log2 fold change |
| --- | --- |
| UniProt P63158 (peptide sequence: HPDASVNFSEFSKKCSER, peptide start residue: 31) | -0.395 |
| UniProt P30681 (peptide sequence: MSSYAFFVQTCREEHK, peptide start residue: 13) | -0.185 |
| UniProt Q2TBE6 (peptide sequence: RFEAEPLPENTNR, peptide start residue: 276) | -2.23 |
| UniProt Q5SW19 (peptide sequence: YLELLER, peptide start residue: 517) | -0.493 |
| UniProt O35495 (peptide sequence: LADFGLAR, peptide start residue: 853) | -1.69 |
| UniProt P97742 (peptide sequence: IWMAMVK, peptide start residue: 149) | 0.562 |
| UniProt Q62073 (peptide sequence: VNHPNIVK, peptide start residue: 84) | -1.73 |
| UniProt Q61161 (peptide sequence: GLHHLHSQGK, peptide start residue: 123) | -1.65 |
| UniProt P34928 (peptide sequence: AWFSEAFGK, peptide start residue: 70) | 0.496 |
| UniProt P26149 (peptide sequence: YIPPFNR, peptide start residue: 311) | 0.476 |
| UniProt Q03963 (peptide sequence: DLKPGNIFLVDER, peptide start residue: 376) | -1.55 |
| UniProt Q99KG5 (peptide sequence: VLYYMEK, peptide start residue: 347) | -0.236 |
| UniProt Q9CQU3 (peptide sequence: YIPFTHGK, peptide start residue: 174) | 0.278 |
| UniProt P35980 (peptide sequence: TNSTFNQVVLK, peptide start residue: 39) | 0.658 |
| UniProt P70424 (peptide sequence: VLGSGAFGTVYK, peptide start residue: 719) | -1.19 |
